# Results published in PubChem BioAssay (NCI).
# This is part of a sample that, as a whole, favours compounds with a hit. Of some 79,000 tested, about 15% had one in any assay. Values without a mark were called inactive. Activity calls are given as the source filed them. Cut-off read from the data, not from the text of the source: active = growth inhibition above about 70%; inactive = the rest. Where a SMILES comes first, the peptide text is derived from it.
# Key:
# [1] = NCI Yeast Anticancer Drug Screen. Data for the rad50 strain (AID 155);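 note: 0% = growth of vehicle-only cultures of the same strain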; details: S. cerevisiae rad50 strain growth inhibition; at 50.0 µM; active compounds read high
# How it was run: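 Cells are treated with compound, grown, and their growth is then scored against vehicle-only cultures of the same repair-deficient yeast strain.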
# [2] = NCI Yeast Anticancer Drug Screen. Data for the mec2-1 strain (AID 157); details: S. cerevisiae mec2-1 strain, at 50.0 µM, active compounds read high
# How it was run: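 Each compound was tested on mec2-1 yeast, a strain altered in DNA damage repair or cell cycle control. Growth inhibition is reported relative to vehicle.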
# [3] = NCI Yeast Anticancer Drug Screen. Data for the sgs1 mgt1 strain (AID 161);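 note: 0% = growth of cultures given vehicle only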; details: S. cerevisiae sgs1 mgt1 strain, at 50.0 µM, active compounds read high
# How it was run: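 Inhibition of yeast growth, normalised to vehicle-treated controls, is reported for a strain bearing genetic alterations in DNA damage repair.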
# [4] = NCI Yeast Anticancer Drug Screen. Data for the cln2 rad14 strain (AID 165);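 note: 0% = growth equal to vehicle treated cultures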; details: S. cerevisiae cln2 rad14 strain, at 50.0 µM, active compounds read high
# How it was run: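 Test compounds were added to cln2 rad14 yeast cultures; inhibition of growth was then determined by comparison with vehicle treatment.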
# [5] = NCI Yeast Anticancer Drug Screen. Data for the bub3 strain (AID 167); details: S. cerevisiae bub3 mutant strain, at 50.0 µM, active compounds read high
# How it was run: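 Part of a panel of yeast mutants defective in DNA damage repair or cell cycle regulation. Each strain is grown with compound, and inhibition is calculated relative to solvent-treated cultures.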
# [6] = NCI Yeast Anticancer Drug Screen. Data for the mlh1 rad18 strain (AID 175); details: S. cerevisiae mlh1 rad18 strain growth inhibition; at 50.0 µM; active compounds read high
# How it was run: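 Inhibition values reflect reduced growth of mutant yeast versus vehicle-treated controls following compound exposure; the mutations affect DNA damage repair.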
Structure (SMILES),growth inhibition [1],growth inhibition [2],growth inhibition [3],growth inhibition [4],growth inhibition [5],growth inhibition [6]
CCCCC(CC)CSC[N+](C)(CC)CC (stereo unspecified),45%,24.8%,22.4%,1.5%,15.9%,20.6%
C(CN1CCC2CCC(C2)C1)=C(c1ccccc1)c1ccccc1 (stereo unspecified),3.75%,-1.3%,15.3%,-17.9%,26.1%,4.35%
CCOC(=O)CCC(NC(=O)c1ccc(Nc2cnc3ccc(C(F)(F)F)cc3n2)cc1)C(=O)OCC (stereo unspecified),24.3%,6.45%,12.2%,14.1%,19.9%,-23.8%
COc1ccc(C)cc1N,19.2%,-5.3%,-1.15%,24.4%,-3.2%,24.4%
Brc1ccc(C2CC(c3cccc4ccccc34)=Nc3ccccc3S2)cc1 (stereo unspecified),-14.1%,-2.45%,-10.9%,-29.2%,8.7%,18.1%
CCCCCCCCCCCCCCCCOC(=O)c1cc([N+](=O)[O-])cc([N+](=O)[O-])c1Sc1ncnc2nc[nH]c12,-3.8%,-7.8%,3.5%,-2.35%,-21.2%,-32.2%
N#CC1CC=CCC1 (stereo unspecified),19.4%,4.95%,0.35%,15.2%,-12.9%,-5.65%
N#Cc1cccc(N2C(=O)c3ccc(C(=O)c4ccc5c(c4)C(=O)N(c4cccc(C#N)c4)C5=O)cc3C2=O)c1,-25.9%,-16.3%,-49.5%,23.8%,-0.7%,-12.3%
CCC(C)C(N)C(=O)NC(Cc1ccc(O)cc1)C(=O)O (stereo not drawn) (H-Ile-Tyr-OH; configuration not given here),16.4%,-2.35%,-0.8%,15.8%,-10.2%,21.2%
CCCCCCCCCC[N+](C)(C)CC(O)CO (stereo unspecified),-51.8%,7.9%,2.2%,9.45%,-2.85%,-11.3%
Cc1ncc([N+](=O)[O-])n1CCSC(N)=O,-6.75%,-13.6%,-11.2%,11.4%,16.8%,33.5%
CCN(CC)C(=O)N1C=CC(C)C=C1,-30.4%,-15.1%,-15.4%,-43.1%,10.9%,5.5%
COc1ccc(OC(C)C(=O)O)c2c1CCCC2=O (stereo unspecified),21.6%,6.3%,-17.1%,25.6%,5.15%,22.7%
Cn1c(=O)c2c(nc(NN)n2C)n(C)c1=O,1.15%,-10.8%,-2.65%,-25%,10.9%,4.7%
O=C1ON(c2ccccc2)C(c2cccc(Cl)c2)N1c1ccccc1 (stereo unspecified),14.1%,-2.85%,-3.95%,3.25%,9.25%,-16.1%
c1ccc2cc3c(cc2c1)[nH]c1ccccc13,-10.7%,-26.4%,-0.85%,-3.1%,-25.4%,14.8%
CCOc1ccccc1NC(=O)C1=C(C)NC(C)=C(C(=O)Nc2ccccc2OCC)C1c1ccc(NC(C)=O)cc1,-30.1%,-10.8%,-15.4%,-5.9%,-22.2%,11.7%
Cc1ccc(NC(=O)NCCCCCCNC(=O)Nc2ccc(C)cc2)cc1,-7.05%,-13%,-7.95%,-9.05%,-14.4%,-17.9%
CCOc1ccc(/C=N/NC(=O)CCCCCCCCC(=O)N/N=C/c2ccc(OCC)c(OC)c2)cc1OC,-25.6%,-5.1%,-27.1%,-27.6%,-1.45%,-8.35%
O=C1NC(N2CCCC(CO)C2)=N/C1=C\c1ccc(Cl)cc1 (stereo unspecified),25.6%,-10.9%,-18.9%,23.6%,-17.8%,-19.1%
O=C([O-])C[n+]1ccccc1,-11.3%,-2.75%,-14.5%,-35.9%,-19.1%,-14.4%

Structure (SMILES),growth inhibition [1],growth inhibition [2],growth inhibition [3],growth inhibition [4],growth inhibition [5],growth inhibition [6]
O=c1[nH]nc(-c2ccccc2)n1/N=C/c1ccncc1,21.7%,16.4%,15.4%,10.2%,17.6%,22.7%
C1=Nc2ccccc2/C1=C/c1ccc2c(c1)OCO2,24.3%,11.7%,-6.9%,-55.6%,8.85%,8.5%
CC1C2CC(CC2(C)O)C1(C)C (stereo unspecified),8.45%,-3.1%,3.35%,9.05%,-3.3%,-7.35%
COc1cc(C2C(Cl)C(=O)N2n2cnc3ccccc3c2=O)ccc1O (stereo unspecified),-22.7%,3.3%,-11.2%,12.8%,-10.2%,-11.8%
CC(=O)N1CCCCC1C/C(C)=N/O (stereo unspecified),3.55%,11.6%,-5.95%,-5.6%,1.35%,3.3%
N#Cc1cc([N+](=O)[O-])ccc1NC(=O)C(=O)Nn1c(=S)[nH]c2ccccc2c1=O,-2.25%,-2.6%,-34.5%,14.6%,10.3%,5.9%
Clc1ccc(N=Nc2ccccn2)cc1,18.1%,2%,-11.1%,-65%,-7.6%,-12.2%
COC(=O)COc1cc2c(cc1C(C)c1ccc(O)cc1)OCO2 (stereo unspecified),98.8% (active),98.5% (active),99% (active),99.1% (active),99.2% (active),98.7% (active)
Cc1cc(C)c(-c2c(C)cc(C)c([N+](=O)[O-])c2C)c(C)c1N,98.1% (active),98.8% (active),98.4% (active),96.5% (active),97.2% (active),97.8% (active)
CC1=C[P+](c2ccccc2)(c2ccccc2)C=C(C)O1,8.9%,3.55%,12.6%,0.65%,4.5%,4.25%
O=C(O)c1cc([N+](=O)[O-])ccc1Oc1cccc([N+](=O)[O-])c1,-30.9%,-1.2%,1.2%,27%,2.95%,-8.25%
Cc1ccc(CNC(=O)NCCCCCCNC(=O)NCc2ccc(C)cc2)cc1,-29.4%,-6.45%,-9.95%,-20.3%,-2.95%,-1.1%
COC(=O)[C@@H](N1C(=O)c2ccccc2C1=O)C1(C)CC(Cl)=NO1 (stereo partly specified),-14.4%,2.75%,-14.7%,-11.8%,4.45%,12.1%
O=C(/C=C/c1ccccc1)/C=N/N1C(=S)N(c2ccccc2)C(=Nc2ccccc2)C1=Nc1ccccc1,-7.4%,-15.8%,-12.9%,-20.2%,-20.1%,-21.6%
COc1ccc2cc3[n+](cc2c1O)CCc1cc2c(cc1-3)OCO2,6.75%,-22.8%,19%,20.6%,22.2%,22.9%
COc1ccc(Nc2nc3c(N)cc(C(F)(F)F)cc3nc2-c2ccccc2)cc1OC,0.5%,0.95%,-22.6%,-6.8%,-18.6%,-7.1%
CC(=O)Nc1cccc(OCCOc2ccccc2[N+](=O)[O-])c1,-0.6%,-11.3%,-8.65%,3.15%,4.7%,8.2%
Cc1cc(N(CCC#N)CCC#N)ccc1/C=C1N=C(/C=C\c2ccccc2)N(NC(=O)CC(=O)Nc2ccccc2Cl)C\1=O,14.6%,-0.8%,1.55%,11.3%,2.8%,5.05%
CCC(=O)c1c(NOC2OCC(OC(C)=O)C(OC(C)=O)C2OC(C)=O)nc(OC)n(C)c1=O (stereo unspecified),-18.3%,-0.65%,-35.2%,9.6%,-24.8%,-11.5%
CCCN1C(=O)c2cc(=O)[nH]c(O)c2C1C (stereo unspecified),-14.2%,-10.9%,-8.75%,9%,-13.3%,0.4%
